This is part of a sample that, as a whole, favours compounds with a hit. Of some 83,000 tested, about 20% had one in any assay.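 Single-concentration screen, 48 h exposure, 96-well plates. Endpoint: percent growth. Below 10 = active.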 Values without a mark were called inactive. Activity calls are given as the source filed them.
Experiments:
Assay in all cases: NCI-60 one-dose screen, 48 h (100 = growth as untreated, 0 = no growth, -100 = all killed)
Details in all cases: 10 µM unless noted
NCI-H23 lung = tested on: NCI-H23 lung
NCI-H226 lung = tested on: NCI-H226 lung
NCI-H322M lung = tested on: NCI-H322M lung
HOP-62 NSCLC = tested on: HOP-62 NSCLC
NCI-H460 lung = tested on: NCI-H460 lung
HOP-92 NSCLC = tested on: HOP-92 NSCLC
NCI-H522 lung = tested on: NCI-H522 lung
A549/ATCC NSCLC = tested on: A549/ATCC NSCLC
786-0 renal = tested on: 786-0 renal
COLO 205 colon = tested on: COLO 205 colon

Cc1cccc[n+]1C1c2ccccc2-c2ccccc21
growth (NCI-H23 lung): 103% | growth (NCI-H226 lung): 96.1% | growth (NCI-H322M lung): 107% | growth (HOP-62 NSCLC): 70.5% | growth (NCI-H460 lung): 106% | growth (HOP-92 NSCLC): 68.9% | growth (NCI-H522 lung): 57.9% | growth (A549/ATCC NSCLC): 78.8% | growth (786-0 renal): 90.7% | growth (COLO 205 colon): 75.3%

Cc1ccc(S(=O)(=O)OCCCOS(=O)(=O)c2ccc(C)cc2)cc1
growth (NCI-H23 lung): 105% | growth (NCI-H226 lung): 107% | growth (NCI-H322M lung): 92.3% | growth (HOP-62 NSCLC): 113% | growth (NCI-H460 lung): 96.5% | growth (HOP-92 NSCLC): 77.4% | growth (NCI-H522 lung): 89% | growth (A549/ATCC NSCLC): 93.4% | growth (786-0 renal): 90.8% | growth (COLO 205 colon): 110%

O=C1/C(=C/c2ccccn2)NC(=S)N1c1ccccc1Cl
growth (NCI-H23 lung): 56.4% | growth (NCI-H226 lung): 78.3% | growth (NCI-H322M lung): 66.7% | growth (HOP-62 NSCLC): 38.9% | growth (NCI-H460 lung): 31.2% | growth (HOP-92 NSCLC): 102% | growth (NCI-H522 lung): 58.1% | growth (A549/ATCC NSCLC): 51% | growth (786-0 renal): 31.8% | growth (COLO 205 colon): 66.4%

Cn1cc(-c2csc(-c3cn(CCCN4CCOCC4)c4ccccc34)n2)c2cccnc21
growth (NCI-H23 lung): 88.3% | growth (NCI-H226 lung): 75.7% | growth (NCI-H322M lung): 95.6% | growth (HOP-62 NSCLC): 97.4% | growth (NCI-H460 lung): 88.5% | growth (HOP-92 NSCLC): 67.7% | growth (NCI-H522 lung): 67.9% | growth (A549/ATCC NSCLC): 79.3% | growth (786-0 renal): 74.4% | growth (COLO 205 colon): 73.9%

Cc1cccc(Oc2ccc(Nc3ncnc4ccc(NC(=O)CN5CCN(C)CC5)cc34)cc2Cl)c1
growth (NCI-H23 lung): 69.6% | growth (NCI-H226 lung): 85.2% | growth (NCI-H322M lung): 15.1% | growth (HOP-62 NSCLC): 60% | growth (NCI-H460 lung): 2.18% (active) | growth (HOP-92 NSCLC): 43.1% | growth (NCI-H522 lung): 0.619% (active) | growth (A549/ATCC NSCLC): 28.4% | growth (786-0 renal): -40.7% (active) | growth (COLO 205 colon): -43.4% (active)

COc1ccc(Oc2nc(Nc3ccc(N4CCOCC4)cc3)ncc2NC(=O)Nc2cc(OC)cc(OC)c2)cc1
growth (NCI-H23 lung): 33.2% | growth (NCI-H226 lung): 32.7% | growth (NCI-H322M lung): 23.3% | growth (HOP-62 NSCLC): 48.2% | growth (NCI-H460 lung): -36.5% (active) | growth (HOP-92 NSCLC): -11.5% (active) | growth (NCI-H522 lung): 4.69% (active) | growth (A549/ATCC NSCLC): 2.22% (active) | growth (786-0 renal): 22.5% | growth (COLO 205 colon): -54.8% (active)

O=C1C(Nc2ccccn2)=C(I)C(=O)c2ncccc21
growth (NCI-H23 lung): -35.1% (active) | growth (NCI-H226 lung): 33% | growth (NCI-H322M lung): -31.2% (active) | growth (HOP-62 NSCLC): -72.5% (active) | growth (NCI-H460 lung): -61.4% (active) | growth (HOP-92 NSCLC): -2.25% (active) | growth (NCI-H522 lung): -63.1% (active) | growth (A549/ATCC NSCLC): -48.8% (active) | growth (786-0 renal): -22.9% (active) | growth (COLO 205 colon): 49.2%

C=C(C)[C@@H]1CC[C@]2(COC(C)=O)CC[C@]3(C)[C@H](CC[C@@H]4[C@@]5(C)CCCN(C(C)=O)C(C)(C)[C@@H]5CC[C@]43C)[C@@H]12
growth (NCI-H23 lung): 89.2% | growth (NCI-H226 lung): 45.2% | growth (NCI-H322M lung): 61.3% | growth (HOP-62 NSCLC): 82.6% | growth (NCI-H460 lung): 0.0182% (active) | growth (HOP-92 NSCLC): 69.3% | growth (NCI-H522 lung): 59.6% | growth (A549/ATCC NSCLC): 33.8% | growth (786-0 renal): 8.13% (active) | growth (COLO 205 colon): -76.5% (active)

CCCCCCCCCCCCCOC(=O)c1c(C)[nH]c(/C=C2\N=C(c3ccc[nH]3)C=C2OC)c1C
growth (NCI-H23 lung): 31.4% | growth (NCI-H226 lung): -38.1% (active) | growth (NCI-H322M lung): 32.7% | growth (HOP-62 NSCLC): 30.1% | growth (NCI-H460 lung): 16.1% | growth (HOP-92 NSCLC): -6.46% (active) | growth (NCI-H522 lung): 5.93% (active) | growth (A549/ATCC NSCLC): -4.51% (active) | growth (786-0 renal): 22.3% | growth (COLO 205 colon): 7.58% (active)

CC/C=C\CCC/C=C1/C(=O)C=C[C@@H]1C/C=C\CCCC(=O)OC
growth (NCI-H23 lung): 34.9% | growth (NCI-H226 lung): 77% | growth (NCI-H322M lung): 101% | growth (HOP-62 NSCLC): 42.3% | growth (NCI-H460 lung): 52.4% | growth (HOP-92 NSCLC): 83.4% | growth (NCI-H522 lung): 11.7% | growth (A549/ATCC NSCLC): 79% | growth (786-0 renal): 69.3% | growth (COLO 205 colon): 49.7%

Cc1ccc(S(=O)(=O)Oc2ccc3sc4cccc(NCCN(C)C)c4c(=O)c3c2)cc1
growth (NCI-H23 lung): -93.5% (active) | growth (NCI-H226 lung): -71.9% (active) | growth (NCI-H322M lung): -88.1% (active) | growth (HOP-62 NSCLC): -89.6% (active) | growth (NCI-H460 lung): -92.7% (active) | growth (HOP-92 NSCLC): -77.4% (active) | growth (NCI-H522 lung): -81.7% (active) | growth (A549/ATCC NSCLC): -74.1% (active) | growth (786-0 renal): -85.7% (active) | growth (COLO 205 colon): -83.8% (active)

COc1cc(-c2nc3cc(Cl)c(Cl)cc3[nH]2)ccc1OCC(=O)N=Nc1c(O)[nH]c2ccc(Cl)cc12
growth (NCI-H23 lung): -3.62% (active) | growth (NCI-H226 lung): 30.4% | growth (NCI-H322M lung): 35.2% | growth (HOP-62 NSCLC): -36.7% (active) | growth (NCI-H460 lung): 5.88% (active) | growth (HOP-92 NSCLC): -19.7% (active) | growth (NCI-H522 lung): 4.94% (active) | growth (A549/ATCC NSCLC): 45.8% | growth (786-0 renal): 2.74% (active) | growth (COLO 205 colon): -63.3% (active)

CN1CCN(CCOc2ccc(-c3cnc4c(-c5ccc(F)cc5)cnn4c3)cc2)CC1
growth (NCI-H23 lung): 67% | growth (NCI-H226 lung): 104% | growth (NCI-H322M lung): 75% | growth (HOP-62 NSCLC): 72.6% | growth (NCI-H460 lung): -1.23% (active) | growth (HOP-92 NSCLC): 54.9% | growth (NCI-H522 lung): 64.1% | growth (A549/ATCC NSCLC): 27.3% | growth (786-0 renal): 60.3% | growth (COLO 205 colon): -51.7% (active)
